Test results published in publication PMC5540273 (PLoS ONE, 2017).

Tested on: LYN
Conditions: concentration: 1 μM, replicates: in singlicate; n = 1
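Note: KINOMEscan kinase panel screen.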

| Structure (SMILES) | %Inh |
| --- | --- |
| COc1cccc(NC(=O)Nc2ccc(C)c(-c3ccc(C(=O)Nc4ccncc4)cc3)c2)c1 [GSK1398474] | 97.9% |
| CS(=O)(=O)Cc1ccc(Nc2nccc(-c3c(-c4cccc(NC(=O)C5CCCCC5)c4)nn4ncccc34)n2)cc1 [GSK350559] | 16% |
| COc1ccc(Nc2nccc(-c3ccc(NC(=O)c4cc5cc(F)ccc5[nH]4)cc3)n2)cc1 [GSK1229496] | 0% |
| Cc1cccc2c(-c3ccncn3)c(-c3ccc(F)cc3)nn12 [GW515532] | 0% |
| NS(=O)(=O)c1cccc(N/C=C2\C(=O)Nc3ccc(S(=O)(=O)Cc4c(Cl)cccc4Cl)cc32)c1 [GSK398099] | 0% |
| O=C(Nc1n[nH]c2nc(-c3ccco3)c(Br)cc12)C1CCN(Cc2ccccc2)C1.O=C(O)[C@H](O)[C@@H](O)C(=O)O (stereo not drawn) [SB-742034] | 2% |
| COc1ccc(-c2coc3ccc(-c4nnc(C)o4)cc23)cc1 | 10% |
| O=c1cc(N2CCOCC2)nc2n(Cc3ccccc3F)ccn12 [GSK2297428] | 0% |
| COC(=O)c1cccc(NC(=O)NC2CCN(c3ccnc(Nc4ccc(F)cc4)n3)C2)c1 (stereo not drawn) [GSK1379725] | 0% |
| Cc1c(Cn2c(C)c(C)n3c(=O)cc(N4CCOCC4)nc23)cccc1C(F)(F)F [GSK2328680] | 0% |
| CNC(=O)c1ccc(C)c(-n2c(C)cc(OCc3ccc(F)cc3F)c(Br)c2=O)c1 | 1% |
| COc1ccc(Nc2nccc(N3CCC(NC(=O)c4cc5ccccc5s4)C3)n2)cc1 (stereo not drawn) [GSK1379738] | 0% |
